# High-throughput results as filed in PubChem.
# APP transl inh: APP translation inhibition. SH-SY5Y APP 5'UTR-luciferase reporter, luminescence. inhibition, % at 2 µM. 0.82% of 190,000 active. AID 1285;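 active = inhibition above a set limit, derived from the sample mean plus 3 SD, cut at about 45% in these data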
# KLF5 inhibitor: kruppel-like factor 5 inhibition; DLD-1 KLF5 promoter-luciferase reporter, luminescence; inhibition, % at 5 µM; 0.23% of 290,000 active; AID 1700;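 active = inhibition above a per-plate limit of that plate's mean compound inhibition plus 3 SD, cut at about 60% in these data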;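 also: 0% = DMSO wells and 100% = LY294002 at 200 µM; higher means less KLF5 promoter-driven luciferase light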
# Ba/F3 V617F tox: lowers viability of Ba/F3 cells expressing EpoR and JAK2V617F; ATP luminescence; inhibition, % at 5.6 µM; 1.1% of 220,000 active;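 active = inhibition above the campaign mean plus 3 SD over all tested compounds, cut at about 24% in these data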;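 also: cytokine-independent growth of Ba/F3 cells driven by EpoR plus mutant JAK2; 0% = DMSO-treated cells and 100% = JAK inhibitor I control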
# aSyn 5UTR inh: MLPCN primary screen, SNCA 5' untranslated region | alpha-synuclein 5'UTR reporter, inhibitor activity | inhibition, % (tested at 7.5 µM) | 0.82% of 300,000 active | AID 1813; in the data active = inhibition above about 60%;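 also: H4 neuroglioblastoma cells stably carrying SNCA 5'UTR luciferase fusion; 0% = DMSO wells and 100% = positive control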
# IEC-6 tox: IEC-6 cytotoxicity, counter-screen for KLF5 inhibitors; luminescence viability; inhibition, % at 5 µM; 0.78% of 290,000 active; AID 1825; in the data active = inhibition above about 22%;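 also: 0% = plate median of test compound wells and 100% = cytotoxic reference compound wells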
# BaF3 tox: parental Ba/F3 viability inhibition as JAK2V617F counter-screen. CellTiter-Glo ATP luminescence. inhibition, % at 5.6 µM. 1.1% of 220,000 active. AID 1486;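 active = inhibition above a per-campaign cutoff, the mean inhibition of all tested compounds plus 3 SD, cut at about 27% in these data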;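 also: 0% = DMSO wells and 100% = JAK Inhibitor I control wells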
# * hit, by the source's call; u = inconclusive; x = no result shown. The list is not random: actives were taken first. Their share in the collection is about 2.2%.
SMILES,APP transl inh,KLF5 inhibitor,Ba/F3 V617F tox,aSyn 5UTR inh,IEC-6 tox,BaF3 tox
COc1ccc(OCc2cc(C(=O)NCC3CCCCO3)no2)c(Cl)c1 (configuration not stated),x,-108,x,-152,-4,x
Nc1ccn(Cc2cccc(F)c2)n1,0,-28,0,7,3,1
COc1ccccc1-n1c(SCC(=O)NCC2CCCO2)nc2c([nH]c3ccccc32)c1=O (configuration not stated),x,2,x,6,6,x
Cc1ccc(NC2=C(Cl)C(=O)c3ccccc3C2=O)cc1,96*,-9,3,u,2,4
O=C(CN(C(=O)CCC(=O)Nc1nccs1)c1ccccc1F)NCc1ccc(F)cc1,x,-16,x,6,1,x
OC(COc1ccccc1)CN1CCN(CC(O)COc2ccccc2)CC1 (configuration not stated),-4,-17,4,5,-2,7
COc1ccc(OCC(=O)Nc2nccs2)cc1,-104,-63,-3,16,-7,8
Cc1ccccc1N(CC(=O)N1CCCCCC1)S(C)(=O)=O,x,-23,x,-14,-6,x
O=C(NCCN1CCOCC1)C1CC(=O)N(c2ccc(F)cc2)C1 (configuration not stated),x,-29,x,-7,-5,x
Cc1ccc(CNc2nc3ccccc3s2)s1,-182,-25,2,78*,3,5
COc1cccc(NC(=O)N2CCCC2C(=O)NCc2ccco2)c1 (configuration not stated),x,-10,x,11,-9,x
COc1cc(C(=O)NNC(=O)C2CC2)cc(OC)c1OC,x,-4,x,24,-3,x
CCCn1c(N2CCN(CC(=O)c3c(C)n(C)c4ccc(OC)cc34)CC2)nc2c1c(=O)[nH]c(=O)n2C,3,13,2,63*,7,0
O=C(C1CCCC1)N1CCC(CC2CC(c3cccc(Br)c3)=NO2)(C(=O)NCC2CCCCC2)CC1 (configuration not stated),x,-24,x,24,1,x
O=C(/C=C/Nc1ccc(Br)cc1F)c1ccccc1,-140,-82,0,78*,-2,-1
N/C(=N\OC(=O)c1ccc(Cl)cc1)c1ccccn1,-185,56,7,63*,9,9
COC(=O)CCCNC(=O)CCc1nnc(-c2ccc(-c3ccccc3)cc2)o1,x,-55,x,77*,-3,x
O=C(NCc1ccccc1)NC(=O)c1ccccc1F,x,-56,x,-54,5,x
Cc1ccc(C2C(C#N)=C(N)Oc3cc(N)ccc32)cc1 (configuration not stated),x,-43,x,9,-4,x
O=C(C[n+]1ccc(C(=O)NCc2ccccc2)cc1)c1ccc2c(c1)OCCO2,7,20,-3,-21,4,2
C#CC[N+](C)(C)CCCCCCCCC,-9,-10,82*,65*,-9,62*
Cc1ccc(NC(=O)CN(C)C(=O)c2cccnc2Nc2cccc(C(F)(F)F)c2)cc1,x,-16,x,-10,5,x
CCCC(=O)OCCNc1cc(Sc2nc3ccccc3[nH]2)c2nonc2c1[N+](=O)[O-],74*,23,-2,-2,7,-1
O=C(Cn1c(-c2ccccc2)c[n+]2ccsc12)c1ccccc1,4,13,70*,-25,3,60*
Cc1cc(NO)c(C(C)C)cc1N=O,5,-15,51*,42,5,45*
SMILES,APP transl inh,KLF5 inhibitor,Ba/F3 V617F tox,aSyn 5UTR inh,IEC-6 tox,BaF3 tox
O=C(NCc1ccc(F)cc1)C1CCCN1C(=O)Nc1cccc(F)c1 (configuration not stated),x,-105,x,2,0,x
Cc1ccccc1-c1noc(-c2ccccc2C(=O)NCC2CCCO2)n1 (configuration not stated),x,9,0,x,0,62*
COc1ccccc1CC(=O)N1CCN(S(=O)(=O)c2ccccc2)CC1,x,-3,x,7,7,x
CNS(=O)(=O)c1cc2c3c(cccc3c1)C(=O)NC2=O,4,11,-1,71*,2,4
COc1ccc(S(=O)(=O)c2ccc(OC)cc2)cc1,-10,-18,0,-3,0,9
Fc1ccc(-c2nnc3ccccn23)cc1,-4,-8,1,-12,4,81*
CC1CCC2C(C1)OS(=O)(=O)NC2(C)C (configuration not stated),x,-11,x,3,-2,x
COc1ccc(C(=O)CC(=O)c2ccc(F)cc2)cc1,x,x,x,-165,x,x
O=C(Nc1nccs1)c1cn2ccccc2n1,x,-31,6,65*,7,6
N#CC(c1ccc(Cl)cc1)c1cccc(Cl)n1 (configuration not stated),28,-7,-3,6,-3,48*
CCOc1ccccc1CNC(=O)C1CCN(c2nnc(C)c3c(C)n(-c4ccc(C)cc4)nc23)CC1,x,-3,x,78*,6,x
CC1CCC2(CC1)NC(=O)N(CC(=O)c1ccc(Cl)s1)C2=O (configuration not stated),x,-44,x,-15,-2,x
NC(=O)c1sc2nc3c(c(-c4cccs4)c2c1N)CCCC3,46*,-2,-1,45,-10,0
OCCCNc1cc(-c2ccnc(Nc3cccc(Cl)c3)n2)ccn1,x,x,x,110*,x,x
Cc1ccc(-c2nc3cc(N)ccc3o2)c(C)c1,-42,-103,-1,20,-6,4
CCn1nnc2cc(C(=O)NCCc3ccccc3F)ccc21,x,4,x,63*,4,x
COc1ccccc1OCCCC(=O)Nc1ccc([N+](=O)[O-])cc1Br,-6,-7,2,2,1,7
COc1cc(NCCCC(C)N)c2ncccc2c1 (configuration not stated),3,-2,41*,9,16,36*
S=c1[nH]nc(-c2cccc3ccccc23)n1-c1cccnc1,x,-18,52*,-13,-3,50*
Cc1[nH]n(-c2nc(-c3ccc(Cl)cc3)cs2)c(=O)c1N=Nc1ccc(O)cc1,54*,3,2,-118,-2,6
Cc1cc(F)ccc1S(=O)(=O)N1CCCOC1CNC(=O)C(=O)NCc1ccc2c(c1)OCO2 (configuration not stated),x,-15,x,7,0,x
O=C(NC1CC2CCCC(C1)N2C(=O)Nc1ccccc1)C1CC1 (configuration not stated),x,-17,x,2,5,x
COc1ccc(C2=NN(C(=O)COc3ncnc4ccccc34)C(c3ccco3)C2)cc1 (configuration not stated),21,-2,-2,64*,-3,1
